Test results as given in PubChem BioAssay AID1159580 (chemical genetic matrix, 2015).
The campaign covered roughly 5,500 compounds. About 2,000 (36%) were called active. About 18% were inconclusive and are not listed. Cut-off read from the data, not from the text of the source: active = normalized growth mostly below about 0.91 (no sharp cut-off); inconclusive = no clear call, values can overlap the other calls; inactive = mostly above about 0.92. This is one part of the list.

Test: chemical genetic growth profiling, strain panel (AID 1159580);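 note: tested at 20 µM; growth read once vehicle control cultures reached saturation at 30 °C; 1 = growth at the plate median or of vehicle wells; lower values mean less growth of the strain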
Conditions: S. cerevisiae deletion strains, growth OD
[1] = locus YAL040C, strain CLN3, hits give low values
[2] = locus YDR363W, strain ESC2, hits give low values
[3] = locus YER002W, strain NOP16, hits give low values
[4] = locus YNL175C, strain NOP13, hits give low values
[5] = locus YNL197C, strain WHI3, hits give low values
[6] = locus YNL224C, strain SQS1, hits give low values
[7] = locus YOR083W, strain WHI5 (second series), hits give low values

Measured: normalized growth

O=C(O)[C@H]1NCCC[C@H]1C(=O)O
inactive: [1] 1.06 | locus YCL061C, strain MRC1 (second series), hits give low values 0.986 | locus YDR150W, strain NUM1, hits give low values 1.01 | [2] 0.991 | [3] 0.993 | locus YMR263W, strain SAP30, hits give low values 0.99 | locus YMR307W, strain GAS1, hits give low values 0.991 | locus YNL128W, strain TEP1, hits give low values 0.994 | [4] 1 | [5] 0.982 | [6] 0.999 | [7] 0.984 | locus YPL055C, strain LGE1, hits give low values 1 | locus YPL241C, strain CIN2, hits give low values 0.996

N[C@@H](CS(=O)O)C(=O)O
inactive: [1] 0.98 | [2] 1.01 | [3] 0.98 | locus YGR078C, strain PAC10, hits give low values 1.01 | locus YGR229C, strain SMI1, hits give low values 0.954 | [4] 0.987 | [5] 1.02 | [6] 1.02 | [7] 1.02
